Measurements published in ChEMBL document CHEMBL4513216, “Probing the Open Global Health Chemical Diversity Library for Multistage-Active Starting Points for Next-Generation Antimalarials” (ACS Infect Dis, 2020).
Out of some 68,000 compounds screened, about 2,700 (4%) showed an effect of 50% or more. This is one part of a sample in which strong results are shown more often than they occur.

Test system: Plasmodium berghei
Test: Screen against P. berghei liver stage (PbLuc), transformed with Luciferase, at 2uM
Assay type: functional, HepG2
Settings: tested at 2 uM

| SMILES | INHIBITION |
| --- | --- |
| CN(C)CCN1CCC2(CCCN(C(=O)C3CCC3)C2)CC1 | -9.47% |
| COc1ccc(F)cc1CN(CC(N)=O)C(C)C | -21.69% |
| Cc1nnc(SC2CCN(c3sccc3C#N)C2=O)s1 (stereo unspecified) | 57.91% |
| O=C(Nc1ccccn1)NC(CCCO)c1ccccc1 (stereo unspecified) | -67.62% |
| O=C(c1cccnc1O)N(CCO)Cc1cc(Br)ccc1F | 52.89% |
| CCCS(=O)(=O)N1CCC2(CCC(=O)N(CCc3cccnc3)C2)CC1 | 31.96% |
| O=C(c1ccc2nccnc2c1)N1CCN(CCO)[C@@H]2CS(=O)(=O)C[C@@H]21 | 14.82% |
| Cc1cnccc1N1CCCN(C(=O)CCc2n[nH]c(C)c2C)CC1 | -40.52% |
| COCC1CN(Cc2ccc(OC)cc2)Cc2nn(C)cc21 (stereo unspecified) | -62.13% |
| Cc1cc(CN2CCN(CC(O)c3ccc(C)c(C)c3)CC2)no1 (stereo unspecified) | -29.69% |
| COCC(=O)N1CCCC(c2csc(NC(C)=O)n2)C1 (stereo unspecified) | 15.73% |
| Cc1cccc(-c2noc(CN3CC(n4cccn4)C3)n2)c1 | -15.28% |
| Cc1ccc2c(C)c(C(=O)NCc3csc(N)n3)oc2c1 | -27.36% |
| O=C(Nc1cn[nH]c1)c1ccc(O)nc1 | 45.75% |
| O=C(c1cccc(Cl)c1Cl)N1CCN(CC(O)Cn2cccn2)CC1 (stereo unspecified) | 65.3% |
| CNS(=O)(=O)c1cc(C(=O)N(C)Cc2sccc2C)c(C)o1 | 10.48% |
| CC(C)N1CCC(CC(=O)N2CCN(Cc3nccn3C)CC2)CC1 | 29.41% |
| Cc1ccc(Cn2nc(C)c3c(C(=O)O)c(Cl)c(C4CC4)nc32)cc1 | 26.11% |
| Cc1cc(C(=O)N2C[C@@H]3C(CN(C)CCc4ccccn4)[C@@H]3C2)c(C)o1 (stereo partly specified) | 33.7% |
| CC(=O)N(C)CC(=O)Nc1ccc(C)cc1OCc1ccccc1 | 50.03% |
| Cc1c(-c2cc(C(=O)N3CCc4ncc(Cl)cc4C3)on2)cnn1C | -30.88% |
| CCN1CCN(c2ccccc2NC(=O)N(C)C2CCSC2)CC1 (stereo unspecified) | 25.08% |

| SMILES | INHIBITION |
| --- | --- |
| O=C(c1ccncc1F)N1CCc2ncnc(C3CC3)c2CC1 | 21.67% |
| COc1ccccc1OCCC(=O)N1CCCC1Cn1cc(C)cn1 (stereo unspecified) | -14.11% |
| CC(C)(C)NS(=O)(=O)c1ccc(NC(=O)C2CC2)cc1 | 17.2% |
| Cc1cnn(CC(C)NCc2ccc(OCc3cccnc3)cc2)c1 (stereo unspecified) | 16.18% |
| CC(=O)c1c(C)nn(S(=O)(=O)c2ccc(C)cc2)c1C | 39.45% |
| O=C(NCC1CCN(Cc2ccsc2)CC1)NC1CC1 | -18.04% |
| CN(Cc1ccc(Cl)s1)C(=O)c1cccc(OCC(N)=O)c1 | 26.14% |
| Fc1cccnc1O[C@@H]1CN(Cc2ccccn2)[C@@H]2CCCO[C@@H]21 | 66.64% |
| COCCN1C[C@@H]2CC[C@H]1CN(Cc1nc3ccccc3n1C)C2 | 20.14% |
| CNC(=O)[C@H]1C[C@H]2CN(C(=O)Nc3ccccc3)C[C@@H]1O2 | 7.35% |
| Cn1cc(Cl)c(C(=O)N2CCC(N3CCc4ccccc4C3)CC2)n1 | 18.63% |
| Cc1ncnc2c1CCN(Cc1ccc3c(c1)OCO3)CC2 | -39.9% |
| CCn1c(C2CCN(C(=O)c3cc(CC(C)C)no3)CC2)nn(C)c1=O | 51.31% |
| O=C1NCCN1CCNc1cc(-c2ccccc2)nc2ccnn12 | -8.8% |
| COc1ccccc1C(=O)N(C)Cc1nnc2ccccn12 | 40.82% |
| CCOC(=O)N1CCC(NC(=O)c2cccc(C3CCCNC3)c2)CC1 (stereo unspecified) | 35.15% |
| CCn1c(C2CCN(C(=O)c3cc(Cl)no3)CC2)nn(C)c1=O | 13.76% |
| CCC(CO)NC(=O)c1cc(COc2ccc(OC)cc2Cl)[nH]n1 (stereo unspecified) | 45.82% |
| CNS(=O)(=O)CCCn1nnc(-c2ccc(F)c(C)c2)n1 | 31.66% |
| CCOc1ccc(N(CC(=O)c2ccccc2)C2=NCCCCC2)cc1 | 20.74% |
| CCCc1noc(CCC(=O)N2CCN(C)CC2c2ccccc2)n1 (stereo unspecified) | 35.56% |
| COc1ccc(-c2noc(CN3CCN(c4cnccn4)CC3)n2)cc1 | 32.88% |

| SMILES | INHIBITION |
| --- | --- |
| O=C(NCCNc1ncccn1)C1CC(=O)N(CC2CC2)C1 (stereo unspecified) | 4.96% |
| c1sc(C2CCCCC2)nc1CN1CCn2c(nnc2C2CC2)C1 | 28.65% |
| CN1CCN(Cc2nnc(C3CCN(C4CCCCC4)CC3)n2C)CC1 | 26.81% |
| Cc1nnc(NC(=O)CN2CCc3c(nc(C(C)C)n3C)C2)s1 | 22.63% |
| COCC(C)(C#N)NC(=O)c1cn(-c2cccc(Cl)c2F)nn1 (stereo unspecified) | -10.98% |
| CC(C)(CNC(=O)Nc1ccc(S(=O)(=O)C(F)F)cc1)N1CCOCC1 | 53.63% |
| Cc1nc(CNC(=O)NC2CCN(c3ncccn3)CC2)cs1 | 56.78% |
| CN(C)CC1(O)CCCN(c2nc(-c3ccccc3)no2)CC1 (stereo unspecified) | 76.6% |
| Cc1nc(-c2cnn(C)c2)sc1C(=O)NCc1cccc(CN(C)C)c1 | -6.4% |
| Cc1ccc2c(c1)C1(CCNCC1)CC2NC1CC1 (stereo unspecified) | 13.67% |
| c1coc(-c2nc(CN3CCn4c(nnc4C4CC4)C3)cs2)c1 | 39.65% |
| CCNC(=O)[C@@H]1C[C@H](NC(=O)c2ccc(C)s2)CN1Cc1ccc(C)o1 | -12.44% |
| CC(C)=CCC1(C(=O)O)CCCN(CCC(=O)NC2CC2)C1 (stereo unspecified) | 9.43% |
| CC(C)(C(=O)NCC(=O)N1CCCC1)c1ccccc1F | 5.47% |
| Cc1cccc(CN2CCOC3(CCCN(CC(=O)N(C)C)C3)C2)n1 (stereo unspecified) | -25.4% |
| CC(=O)N1CCN(C(C)c2nnc(CC(C)C)o2)CC1 (stereo unspecified) | 2.02% |
| O=C(NCC1(O)CCSCC1)c1ccoc1 | 53.61% |
| COCc1nc(C(=O)NS(=O)(=O)c2cc(F)ccc2F)cs1 | 29.37% |
| Cn1nnc2c1CCN(CC1CC1)C2COCC1CC1 (stereo unspecified) | -10.89% |
| CCC(=O)N1CCc2nc(N3CCOCC3)nc(N(C)C)c2CC1 | 54.62% |
| Cc1cc(NC(=O)c2ccc(F)cc2Cl)n(C)n1 | 56.53% |
| Cc1n[nH]c(C)c1CNC(=O)N(Cc1ccccc1)CC(C)(C)O | -16.94% |

| SMILES | INHIBITION |
| --- | --- |
| Cc1cccc(Cn2cc(C)c(N)n2)c1 | 62.99% |
| O=c1c(Cc2ccc(Cl)cc2Cl)c(O)ccn1CC1CC1 | 31.56% |
| CCCN1CCN(C(=O)Cc2cccnc2)[C@H]2CS(=O)(=O)C[C@H]21 | 23.19% |
| COc1ccsc1C(=O)NC1CCN(c2cccc(F)c2)CC1 | -11.07% |
| c1csc(-c2nc(CN3CCOC(Cn4cncn4)C3)co2)c1 (stereo unspecified) | 71.48% |
| O=C(CC1=CSC2=NCCN12)N1CCCC(CCc2cccc(F)c2)C1 (stereo unspecified) | -33.45% |
| COc1cc(CCC(=O)NC(C)C)ccc1OCC(F)(F)F | -56.02% |
| CCOCC(O)CN1CCN(C(=O)Cc2ccc3c(c2)CCC3)CC1 (stereo unspecified) | 24.88% |
| Cc1nc(-c2ccccc2)n(CC(=O)NCC(C)C)n1 | 26.4% |
| CC1CCN(C(=O)[C@@H]2CC[C@@H]3[C@@H](CCN3c3ncc(F)cn3)O2)CC1 | 3.63% |
| COc1ccc(NC(=O)C2CC2)cc1OCc1cccnc1 | 21.24% |
| CN(Cc1ccsc1)C(=O)c1cccc(F)c1 | 14.82% |
| O=S(=O)(NCCCn1cncn1)c1ccc2c(c1)CCC2 | 54.99% |
| Cn1cncc1CN1C[C@@H]2OCCN(c3ncccn3)[C@@H]2C1 | 25.02% |
| Cn1ccnc1CN1CC[C@@H](NS(C)(=O)=O)[C@@H]1Cc1cccnc1 | -29.46% |
| CCN(Cc1ccc2c(c1)OCCO2)C(=O)NCc1cc[nH]n1 | 21.31% |
| COc1cccc(CN2C[C@@H]3COC[C@]3(CNC(=O)C3CC3)C2)c1 | -9.07% |
| O=C(CCn1cccn1)N1CCC(C2CCN(c3ncccn3)CC2)C1 (stereo unspecified) | 52.08% |
| CCCOC(C)Cn1ccc2[nH]c(=O)c(C#N)cc2c1=O (stereo unspecified) | 59.1% |
| CCOC(=O)CNC(=O)NCc1cc(C)n(-c2ccccc2OC)c1C | 7.91% |
| Cc1n[nH]cc1C(=O)NCc1cccnc1N1CCc2ccccc2C1 | 18.63% |
| CSCCC(=O)N1CCCN(c2ccccc2C)CC1 | 0.31% |

| SMILES | INHIBITION |
| --- | --- |
| Cc1cc(CN2C[C@@H]3CN(C(=O)c4ccsc4)CCO[C@@H]3C2)no1 | -89.19% |
| CC(C)CCc1nc(CN2CCOC(Cn3cncn3)C2)cs1 (stereo unspecified) | 7.13% |
| COC(=O)c1cccc(C(=O)NCc2ccco2)n1 | -15.05% |
| O=C1COc2ccc(C(=O)NS(=O)(=O)c3ccccc3F)cc2N1 | 8.37% |
| Cc1cc(C(=O)N2C[C@@H](C(=O)O)[C@H](C(C)C)C2)cs1 | -3.66% |
| Cc1c[nH]nc1C1CCN(S(=O)(=O)N(C)C)CC1 | 20.73% |
| CC(C)(C)C(=O)NCCC(=O)N1CCC(Nc2cccnn2)CC1 | -27.69% |
| COCC(=O)N1C[C@H]2CNC[C@@]2(C(=O)NCc2cc(C)n[nH]2)C1 | 40.51% |
| CN(C)c1ncc(CNC(=O)Nc2ccc(C(F)(F)F)cc2)n1C | 47.59% |
| COCCn1c2c(ccc1=O)CC(NC(=O)c1cscn1)CC2 (stereo unspecified) | -25.4% |
| Cc1ccc(OCC2CCCN(CC3CCOCC3)C2)cc1 (stereo unspecified) | 60.13% |
| Cc1ccc(C(C)NC(=O)Nc2ccccc2CN2CCOCC2)o1 (stereo unspecified) | -10.54% |
| Cc1ncsc1CN1C[C@@H]2CC[C@H]1CN(Cc1ccccc1)C2 | 15.68% |
| CN(Cc1ccc(C#N)cc1)CC1CCS(=O)(=O)C1 (stereo unspecified) | 54.78% |
| O=C(N[C@@H]1CN(Cc2ccoc2)C[C@@H]2CCCO[C@@H]21)C1CCC1 | -8.62% |
| CC(NCc1ccsc1)c1ccc(OCc2nccn2C)cc1 (stereo unspecified) | 24.05% |
| FC(F)(F)C1CCc2nnc(CNCc3cccs3)n2C1 (stereo unspecified) | 58.98% |
| Cc1cc2n(n1)CCN(c1nc(N)nc3c1CCNCC3)C2 | 17.6% |
